Potency data for 40 molecules are collected here from PubChem BioAssay AID686915 (National Center for Advancing Translational Sciences (NCATS), 2013).

“And” between values parts separate entries of the source, which are not always exact repeats. Equal values may be shown once. Inconclusive results are not listed. A call without a number means that no potency is given here. The source made the active and inactive calls. Calls come from the whole dose curve; as a rule, active = well fitted inhibition curve with a large enough effect; inconclusive = small, poorly fitted or top-dose-only effect; inactive = no such curve, though single readings can be large or run the other way.

This assay in a line: qHTS screen for inhibitors of ELG1-dependent DNA repair in human embryonic kidney (HEK293T) cells expressing luciferase-tagged ELG1: MMS Stimulated Assay for probe SAR. The note with it: HEK293T ELG1-luciferase reporter, 16 h; series mostly up to 46.1 µM. The source says:
Cancer cells divide rapidly compared to normal cells in the body. During cell division, cancer cells need to duplicate their genome by DNA replication. The failure of genome duplication leads to cancer cells' death. Therefore, inhibitors of DNA replication could specifically kill cancer cells. Based on this concept, many chemotherapeutic agents were developed and have been used to treat cancer patients. However, there are a limited number of agents available in the clinical setting, and some of those that do exist have low efficacy and severe side effects. Therefore, if we can find the compounds that effectively block DNA replication either by directly damaging DNA or by inhibiting other cellular mechanisms, the options for cancer treatment will be broadened. With this in mind, we developed a quantitative high-throughput ELG1-luciferase reporter gene assay. Small molecules that specifically block ELG1 function in response to DNA damage can be identified by monitoring the suppression of luciferase activity. Since ELG1 defines a pathway for repairing DNA damage, agents blocking ELG1 function can be used to sensitize cancer cells to chemotherapeutic agents whose mechanism of action involves the induction of DNA damage. NIH Molecular Libraries Probe Production Network [MLPCN] NIH Chemical Genomics Center [NCGC] MLPCN Grant: R03 MH092164 Assay Provider: Kyungjae Myung, NHGRI, NIH
ELG1-luc HEK293T cells will be seeded in 1536-well plates at a density of 2,000 cells / well. Approximately 5 hours after plating, compounds will be added to the plate by pin tool transfer and MMS will be added by FRD dispenser (final concentration of MMS = 10 µM). 16 hours following the addition of the compounds, luciferase activity will be measured using Amplight reagent.
(In general: qHTS replaces the single test concentration by a dilution series.)
In the case of `Cc1nc2ccc(Nc3nc(-c4ccncc4)nc4ccccc34)cc2s1`, the Potency result is “inactive”.
For `Fc1ccc(-c2ccc(Nc3nc(-c4ccncc4)nc4ccccc34)cc2F)c(Cl)c1` the value was 11.8 µM (active); for `COc1cc(Nc2nc(-c3ccncc3)nc3ccccc23)ccc1N1CCN(C)CC1`, “inactive”.
The value for `Cc1ccc(Nc2nc(-c3ccncc3)nc3ccccc23)cc1F` was “inactive”.
In the case of `COc1ccc(-n2c(C)c(C(C)=O)c3ccccc32)cc1`, the Potency is 7.43 µM (active) and 6.62 µM (active).
On to `Fc1cc(Nc2nc(-c3ccncc3)nc3ccccc23)ccc1-c1cccc(OC(F)(F)F)c1`, for which the Potency was 23.5 µM (active).
As for `COc1ccc(Nc2nc(-c3ccncc3)nc3ccccc23)cc1F`, the Potency result was “inactive”.
On to `Fc1cc(Nc2nc(-c3ccncc3)nc3ccccc23)ccc1-n1cncn1`, for which the Potency entry is “inactive”.
For `Fc1cc(-c2nc(Nc3ccc(F)c(F)c3)c3ccccc3n2)ccn1` the value was “inactive”.
Consider `Fc1cc(Nc2nc(-c3ccncc3)nc3ccccc23)ccc1-c1cccnc1`, for which the Potency entry was “inactive”.
The value for `Fc1cc(Nc2nc(-c3ccncc3)nc3ccccc23)ccc1-c1ccc2[nH]ncc2c1` was “inactive”.
`COc1nccc(-c2nc(Nc3ccc(F)c(F)c3)c3ccccc3n2)c1Cl`: the Potency entry was “inactive”.
For `Fc1cccc(-c2ccc(Nc3nc(-c4ccncc4)nc4ccccc34)cc2F)c1` the value was “inactive”; for `Fc1cc(Nc2nc(-c3ccncc3)nc3ccccc23)ccc1-c1ccnc(C(F)(F)F)c1`, “inactive”.
For `Fc1ccc(Nc2nc(-c3ccnc(C(F)(F)F)c3)nc3ccccc23)cc1F` the value was 18.7 µM (active).
On to `Fc1ccccc1-c1ccc(Nc2nc(-c3ccncc3)nc3ccccc23)cc1F`, for which the Potency was 16.6 µM (active).
As for `N#Cc1cc(-c2nc(Nc3ccc(F)c(F)c3)c3ccccc3n2)ccn1`, the Potency result is “inactive”.
For `O=c1cc(-c2nc(Nc3ccc(F)c(F)c3)c3ccccc3n2)cc[nH]1` the value was “inactive”; for `COc1cnccc1-c1nc(Nc2ccc(F)c(F)c2)c2ccccc2n1`, 13.2 µM (active); for `COc1ccc(-c2nc(Nc3ccc(F)c(F)c3)c3ccccc3n2)cc1`, “inactive”.
For the molecule `Fc1ccc(Nc2nc(-c3ccncc3Cl)nc3ccccc23)cc1F`, the Potency result is “inactive”.
As to `Fc1cc(Nc2nc(-c3ccncc3)nc3ccccc23)ccc1C(F)(F)F`, the Potency was 8.33 µM (active) and 13.2 µM (active).
For the molecule `Fc1cc(Nc2nc(-c3ccncc3)nc3ccccc23)ccc1-c1ccc(F)c(F)c1F`, the Potency entry is “inactive”.
As to `Fc1cc(Nc2nc(-c3ccncc3)nc3ccccc23)ccc1-c1ccncc1`, the Potency entry was “inactive”.
As to `Fc1cc(Nc2nc(-c3ccncc3)nc3ccccc23)ccc1-c1cncnc1`, the Potency entry was “inactive”.
`Cc1cnccc1-c1nc(Nc2ccc(F)c(F)c2)c2ccccc2n1`: the Potency entry was “inactive”.
Take `COc1cc(Nc2nc(-c3ccncc3)nc3ccccc23)ccc1NS(C)(=O)=O`: the Potency result is “inactive”.
As for `Nc1cc(-c2nc(Nc3ccc(F)c(F)c3)c3ccccc3n2)ccn1`, the Potency entry is “inactive”.
As for `CCOC(=O)c1ccc2c(c1)c(C(C)=O)c(C)n2-c1ccc(OC)cc1`, the Potency result is “inactive”.
The value for `Fc1cc(Nc2nc(-c3ccncc3)nc3ccccc23)ccc1OCC(F)(F)F` was “inactive”; that for `COc1ccc(-c2ccc(Nc3nc(-c4ccncc4)nc4ccccc34)cc2F)cc1F` was “inactive”; that for `Cc1cc(-c2nc(Nc3ccc(F)c(F)c3)c3ccccc3n2)ccn1` was “inactive”.
For `Fc1ccc(-c2nc(-c3ccncc3)nc3ccccc23)cc1F` the value was “inactive”.
Consider `Fc1cc(Nc2nc(-c3ccncc3)nc3ccccc23)ccc1-c1cn[nH]c1`, for which the Potency result is “inactive”.
Regarding `Cc1cc(-c2nc(Nc3ccc(F)c(F)c3)c3ccccc3n2)cc(C)n1`, the Potency entry is “inactive”.
The value for `Cc1noc(C)c1-c1ccc(Nc2nc(-c3ccncc3)nc3ccccc23)cc1F` was 18.7 µM (active).
The value for `Fc1cc(Nc2nc(-c3ccncc3)nc3ccccc23)ccc1-c1cccc(OC(F)F)c1` was “inactive”; that for `Fc1ccc(Nc2nc(-c3ccncc3)nc3ccccc23)cc1F` was “inactive”.
For `CSc1ccccc1-c1ccc(Nc2nc(-c3ccncc3)nc3ccccc23)cc1F` the value was 18.7 µM (active); for `N#Cc1cnccc1-c1nc(Nc2ccc(F)c(F)c2)c2ccccc2n1`, 5.26 µM (active).
